Compound activity: PubChem, National Center for Advancing Translational Sciences (NCATS)
KB-3-1 tox = KB-3-1 parental cell cytotoxicity; KB-3-1 viability, CellTiter-Glo ATP luminescence, 72 h; Potency, µM (titrated, usually from 46.1 µM), most hits filed as cytotoxic; actives 1.4% (n = 400,000); AID 1347075; further: potency means the concentration at half of the fitted maximal effect; on the % scale 0 is the no-effect control and ±100 the full control effect; nearly all actives have a fitted effect of over 60% in size
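Parental KB-3-1 viability, qHTS format: 72 h compound exposure, 37 °C; CellTiter-Glo; media-only wells and DMSO plates as controls; concentration-effect fits on corrected data.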
SW480 rerep = DNA re-replication induction in SW480 cells; SW480 DNA re-replication, Hoechst DNA content imaging, 48 h; Potency, µM (titrated, usually from 46.1 µM), for the others: at the top dose re-replication activation, most hits filed as activators; actives 1.8% (n = 340,000); further: potency means the concentration at half of the fitted maximal effect; % of control where 0% means no effect; nearly all actives have a fitted effect of over 55% in size
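Per well, 250 cells were exposed to pinned compound for 48 hr. Nuclear DNA was visualised with Hoechst (40 min, 37 C) and total object intensity recorded by fluorescence scanning.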
IL1B secr inh = inhibitors of inflammasome signaling (IL-1 beta secretion); AID 743279; activity change, % at 57.5 µM; actives 4.7% (n = 360,000); THP-1 LPS/ATP IL-1B secretion, AlphaLISA, 16 h; stronger effect = lower value; in the data active means activity change below about -50%; inconclusive means mostly about -30% to -49%; further: on the % scale 0 is the no-effect control and ±100 the full control effect
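Secreted IL-1B measured by AlphaLISA bead assay after 16 h compound exposure of THP-1 cells; compounds (final up to 57.5 uM) added 1 h before LPS (250 ng/mL) and ATP (1.25 mM) stimulation; lower signal means less secretion.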
KB-V1 cytotox = KB-V1 MDR subline cytotoxicity; KB-V1 MDR cells viability, CellTiter-Glo, 72 h; Potency, µM (titrated, usually from 46.1 µM), actives largely listed as cytotoxic; actives 3.4% (n = 400,000); further: potency means the concentration at half of the fitted maximal effect; on the % scale 0 is the no-effect control and ±100 the full control effect; nearly all actives have a fitted effect of over 60% in size
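Cytotoxicity toward P-gp-expressing KB-V1 cells was determined as loss of CellTiter-Glo luminescence after 72 h at 37 degrees C. Compounds were tested in quantitative HTS format across a concentration range, with curves fitted to normalized data.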
MCF10A rereplic = inducers of DNA re-replication in MCF 10A breast cells; actives 2.9% (n = 350,000); Potency, µM (series often up to 46.1 µM), inactives show at the highest dose activity, positive = re-replication, hits mostly activators; MCF 10A DNA re-replication, Hoechst nuclear intensity, 48 h; AID 624296; further: potency means the concentration at half of the fitted maximal effect; % of control where 0% means no effect; nearly all actives have a fitted effect of over 50% in size
Starred values were filed as active, the others as inactive; i = inactive; ? = inconclusive; . = no result given; [ ] = another dose, or the depositor's remark. An excerpt weighted towards active compounds, which were near 9.9% of everything screened. Unless noted, the call rests on the fitted dose curve; in most records, active means well fitted curve in the direction sought with a large enough effect; inconclusive means small, poorly fitted or top-dose-only effect, or another doubt; inactive means no such curve, though single readings can be large; an effect the other way counts as inactive or inconclusive.

SMILES	KB-3-1 tox	SW480 rerep	IL1B secr inh	KB-V1 cytotox	MCF10A rereplic
CCOC(=O)C1=C(O)C(=O)NC(c2ccccc2)=C(OC2CCCCC2)C1	?	-1%	12	15µM*	3%
CN(C)S(=O)(=O)c1ccc(NC(=O)c2cc(F)c(F)cc2Cl)cc1	i	-6%	?	23µM*	-7%
Clc1cccc(CSc2nnc(-c3c[nH]c4ccccc34)o2)c1	i	-5%	12	?	11µM*
CN1CCc2c(sc(NC(=O)c3ccc(S(=O)(=O)N4CCCC4)cc3)c2C(N)=O)C1	i	1%	0	i	14%
CCCSc1nsc(NC(=O)C(c2ccccc2)c2ccccc2)n1	26µM*	?	-9	?	?
COc1cccc(NC(=O)CSc2nnc(Cc3cccs3)n2-c2ccc(C)cc2)c1	i	2%	-19	8.2µM*	8%
O=C(NNC(=O)C12CC3CC(CC(O)(C3)C1)C2)c1ccccc1O	?	16µM*	0	i	3%
CC(NCC(=O)NC(=O)NCCC1=CCCCC1)c1ccc(S(N)(=O)=O)cc1 (stereo not drawn)	i	?	20	i	0%
O=C(CSc1nnc(-c2ccc(F)cc2)c2ccccc12)Nc1ccccc1Cl	i	1%	-8	i	?
N#Cc1ccccc1COC(=O)c1ccc2c(c1)OCCO2	i	?	-50*	i	-21%
COc1ccc([N+](=O)[O-])cc1N(CC(=O)N1CCN(Cc2ccccc2)CC1)S(C)(=O)=O	i	-2%	-14	i	5%
Cc1ccc(C(=O)Nc2ccc(SC(F)F)cc2)s1	i	-124%	-59*	?	-26%
C/C(=N\Nc1cc(-c2ccccc2)nc(-c2ccc(Br)cc2)n1)c1cccc(N)c1	i	?	-6	15µM*	?
O=C(Oc1c(Cl)cc(Cl)c2cccnc12)c1cccs1	?	?	48	?	6.5µM*
CCn1c(SCC(=O)N/N=C/c2ccc(C)s2)nc2ccccc21	13µM*	?	9	?	13µM*
CC(C)C[C@H](NC(=O)N1CCn2c1nc1ccccc12)C(=O)NCCc1ccccc1	i	-23%	-51*	i	2%
Cc1ccc(NC(=O)CSC2=NCCN2)cc1	i	15%	-61*	i	21µM*
O=C(Nc1cnn(Cc2ccc(Cl)cc2Cl)c1)c1noc2c1CCCC2	i	19%	-11	10µM*	16%
COc1cccc(-c2csc(N3CCN(C(=O)Nc4ccc(Cl)cc4)CC3)n2)c1	i	29%	?	i	21%
Cc1ccc(CNC(=O)c2cc3cc(C)ccc3n2C)cc1	i	.	.	i	.
O=C(NCC1COc2ccccc2O1)c1ccc(NC(=O)C(c2ccccc2)c2ccccc2)cc1 (stereo not drawn)	i	23µM*	9	i	?
CCCCNC(=S)Nc1ccc(Oc2ccccc2)cc1	i	-4%	-14	i	-1%
Cc1cccn2c(=O)c3cc(C(=O)NC4CCCCC4)c(=N)n(Cc4ccccc4)c3nc12	?	2.3µM*	-86*	?	2.1µM*
Cc1ccc(/C=N/N2C(=S)SC(C)(C)C2N(O)C(=O)Nc2ccc([N+](=O)[O-])cc2)cc1 (stereo not drawn)	i	?	-70*	?	?
O=[N+]([O-])c1ccc(C=Nc2ccccc2)cc1	i	.	-21	i	.
SMILES	KB-3-1 tox	SW480 rerep	IL1B secr inh	KB-V1 cytotox	MCF10A rereplic
NNC(=O)c1ccc(Cn2cc(Br)cn2)o1	i	-18%	6	i	-2%
C=CCN(C(=O)CCC(=O)Nc1cc(C)on1)C(C(=O)NC1CCCC1)c1ccc(OC)cc1OC (stereo not drawn)	i	-6%	-3	i	2%
Cc1cc(C)c2c(N)c(C(=O)c3ccc(Cl)cc3)sc2n1	i	15%	-28	?	-33%
O=C(Cn1nnc(-c2ccc([N+](=O)[O-])cc2)n1)NNC(=O)c1ccccc1	i	-6%	6	i	-3%
N#Cc1c(C(F)(F)F)cc(-c2cccs2)nc1SCC(=O)O	i	-3%	0	i	0%
OC(CNC1CCCc2ccccc21)COc1c(Cl)cccc1Cl (stereo not drawn)	i	?	-101*	i	?
C1CNCCNCCCNCCNC1	.	-1%	.	.	13%
Nc1nc(NCCCN2CCOCC2)nc(Nc2ccc(F)cc2)c1[N+](=O)[O-]	i	8%	16	i	?
COc1ccc(/C=N/OCC(=O)Nn2c(C)nc3ccccc3c2=O)cc1	i	-12%	12	?	4%
CCCCOc1cc(C)nc(NCc2ccccc2)n1	10µM*	?	20	?	?
Cc1ccc(NC(=O)c2ccc(=O)n(Cc3ccccc3C)c2)c(C)c1	i	.	.	?	.
CCOC(=O)CN1CCC(c2cc(-c3ccc(Cl)cc3)n[nH]2)CC1	?	-5%	-3	i	7%
CC1(C)C(=O)Nc2ccccc2N1C(=O)COC(=O)Cc1ccccc1F	?	3%	8	i	2%
Cc1ccc(C(=O)OC(C(=O)O)C(OC(=O)c2ccc(C)cc2)C(=O)O)cc1 (stereo not drawn)	i	-46%	0	?	-9%
COc1ccc(O)c(-c2cc(-c3ccccc3[N+](=O)[O-])[nH]n2)c1	?	3%	0	i	5%
CCOc1ccc(N(CC(=O)NCc2ccc(F)cc2)C(=O)c2ccco2)cc1	i	-2%	-7	16µM*	8%
Cc1ccc(S(=O)(=O)N2CCN(CC(=O)NC3CCCc4ccccc43)CC2)c(C)c1 (stereo not drawn)	i	?	?	4.1µM*	21%
O=P(c1ccccc1)(c1ccccc1)c1nc(-c2ccc(Cl)cc2)oc1N1CCOCC1	i	?	-65*	?	10%
CCOC(=O)N1CCN(C(=O)CCCn2c(=S)[nH]c3ccc(Br)cc3c2=O)CC1	i	1%	8	12µM*	14%
Cc1cc(SCC(=O)c2ccc(O)c(O)c2)n2nc(C)c(-c3ccccc3)c2n1	?	7.3µM*	0	?	?
NC(=O)c1nsc(C(=O)N(c2cccc(F)c2)C(C(=O)NCc2ccccc2)c2ccc(O)cc2)c1N (stereo not drawn)	i	12%	-51*	i	?
Cc1ccc(S(=O)(=O)NC2c3cccc4cccc(c34)C2Sc2nc(C)cc(C)n2)cc1 (stereo not drawn)	i	-59%	3	5.2µM*	?
